Experiment [1] in a line: qHTS assay to identify small molecule agonists of the estrogen receptor alpha (ER-alpha) signaling pathway in the presence of an antagonist - cell viability counter screen (AID 1259386).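 Also: series mostly up to about 92 µM; cells exposed to compounds for 22 h at 37 °C before the viability read; nearly all actives have a fitted effect of over 30% in size.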 The essentials: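 VM7Luc4E2, stripped-serum pre-culture 5 d; 24hr plating; +ICI-182,780 10.0nM final; cpds 15 conc, 22hr, 37C/5% CO2; CellTiter-Fluor added at 21hr, fluorescence 1hr later.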
Background: Quantitative high-throughput screening tests each substance at several concentrations.

Experiment [2] deals with Progesterone receptor (Homo sapiens) (UniProt P06401). Briefly: qHTS assay to identify small molecule agonists of the progesterone receptor (PR) signaling pathway (AID 1346784; calls by dose curve; also: nearly all actives have a fitted effect of over 30% in size; also: potency is read from the fitted curve at half-maximal effect). In short, it runs like this:
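Agonist qHTS: compounds pinned onto 3,000 PR-UAS-bla HEK 293T cells per well in charcoal-stripped serum medium, 16hr at 37C, then beta-lactamase activity measured by LiveBLAzer FRET fluorescence after 2 hours at room temperature.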

The target is the same in experiment [3]. Kind of experiment: qHTS assay to identify small molecule antagonists of the progesterone receptor (PR) signaling pathway (AID 1346795; active = well fitted inhibition curve with a large enough effect in the signal ratio in the repeat runs, not every such curve was filed as active; the % refers to the signal ratio; also: potency is read from the fitted curve at half-maximal effect). In short, it runs like this: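 Antagonist mode with agonist R5020 at 1 nM final and 16 hr incubation at 37C. Reporter was beta-lactamase driven by UAS in HEK293T (PR-UAS-bla), 2% charcoal-stripped serum; signal from LiveBLAzer FRET substrate, 2 hr at room temperature.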

Experiment [4] is described as follows: qHTS assay to identify small molecule antagonists of the progesterone receptor (PR) signaling pathway - cell viability counter screen (AID 1346798). Also: series mostly up to about 92 µM; nearly all actives have a fitted effect of over 50% in size. In short, it runs like this:
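Cytotoxicity read as CellTiter-Glo luminescence (30 min, room temperature) in the same wells as the beta-lactamase readout. HEK293T PR-UAS-bla cells in charcoal-stripped 2% FBS received compound and R5020, then 16 h at 37C, 5% CO2.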

A short description of experiment [5]: qHTS assay to identify small molecule antagonists of the TGF-beta/Smad signaling pathway - cell viability counter screen (AID 1346824). Also: nearly all actives have a fitted effect of over 50% in size. In short, it runs like this:
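SBE-bla HEK 293T cells were plated overnight at 37 C, then given compounds in DMSO plus TGF-beta1 (added as 0.25 ng/mL solution) for 5 hr. After the bla read, CellTiter-Glo was added to the same wells and luminescence read after 30 min at room temperature.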

The nature of experiment [6]: qHTS assay to identify small molecule agonists of the TGF-beta/Smad signaling pathway - cell viability counter screen (AID 1346829). Also: top concentration of the series differs between compounds; nearly all actives have a fitted effect of over 45% in size. The essentials: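 SBE-bla HEK 293T cells plated overnight, compound exposure 5 hr at 37 C. Viability read in the same wells by CellTiter-Glo luminescence after 30 min at room temperature, following the beta-lactamase read.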
A short description of experiment [7]: qHTS assay to identify small molecule agonists of the TGF-beta/Smad signaling pathway (AID 1346859; active = well fitted activation curve with a large enough effect in the signal ratio in the repeat runs, not every such curve was filed as active; the % refers to the signal ratio; also: series mostly up to about 77 µM). The essentials: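 Fluorescence (ex 405 nm; em 460 and 530 nm) was read 2 h after LiveBLAzer FRET substrate at RT. The preceding compound treatment of overnight-plated SBE-bla HEK293T cells lasted 5 h at 37 C.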
Experiment [8] concerns the target Thyrotropin-releasing hormone receptor (Homo sapiens) (UniProt P34981). Kind of experiment: qHTS assay to identify small molecule antagonists of the thyrotropin-releasing hormone receptor (TRHR) signaling pathway (AID 1346877; active = well fitted inhibition curve with a large enough effect in the repeat runs, not every such curve was filed as active; also: series mostly up to about 51 µM). In short, it runs like this:
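Intracellular calcium fluorescence, read kinetically every second over 3 min, reports TRH-evoked signalling in HEK293 cells carrying TRHR. Test compounds were added 5 min ahead of a 1 nM TRH challenge.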

The target is the same in experiment [9]. Briefly: qHTS assay to identify small molecule agonists of the thyrotropin-releasing hormone receptor (TRHR) signaling pathway (AID 1346891; calls by dose curve; also: series mostly up to about 58 µM). In short, it runs like this:
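Agonist-mode intracellular calcium readout: kinetic fluorescence over 3 min at 1 s intervals after compound addition to TRHR-HEK293 cells (18 h seeded, 2 h dye-loaded at 37 C). Fifteen concentrations, triplicates.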

Experiment [10] in a line: qHTS assay to identify small molecule agonists of the progesterone receptor (PR) signaling pathway - cell viability counter screen (AID 1346799; calls by dose curve; also: nearly all actives have a fitted effect of over 45% in size; also: potency is read from the fitted curve at half-maximal effect). The essentials: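 Cytotoxicity measured by CellTiter-Glo luminescence (30 min, RT) in the same wells as the PR beta-lactamase agonist read. Those HEK293T cells had 16 h compound treatment at 37 C in 2% charcoal-stripped FBS medium.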

Results filed as inconclusive are left out. Some structures have more than one record in an assay (separate samples or runs), and their calls can disagree. The source made the active and inactive calls. Unless noted, calls follow the shape of the dose curve; as a rule, active = well fitted curve in the direction sought with a large enough effect in the repeat runs; inconclusive = weak or mixed curves; inactive = no such curve, though single readings can be large; an effect the other way counts as inactive or inconclusive.

Sequence of Thyrotropin-releasing hormone receptor (Homo sapiens) (P34981 whole entry, looked up): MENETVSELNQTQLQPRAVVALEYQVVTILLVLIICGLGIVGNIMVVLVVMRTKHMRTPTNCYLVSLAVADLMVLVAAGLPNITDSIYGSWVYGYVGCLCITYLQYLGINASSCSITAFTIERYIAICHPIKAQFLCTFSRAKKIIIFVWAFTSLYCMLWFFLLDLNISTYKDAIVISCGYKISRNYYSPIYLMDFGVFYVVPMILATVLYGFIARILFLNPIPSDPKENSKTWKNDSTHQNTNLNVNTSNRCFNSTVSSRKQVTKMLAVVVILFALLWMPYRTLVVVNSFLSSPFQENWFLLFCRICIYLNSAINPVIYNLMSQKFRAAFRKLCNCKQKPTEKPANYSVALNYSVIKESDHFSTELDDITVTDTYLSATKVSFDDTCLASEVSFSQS
Sequence of Progesterone receptor (Homo sapiens) (P06401 whole entry, looked up): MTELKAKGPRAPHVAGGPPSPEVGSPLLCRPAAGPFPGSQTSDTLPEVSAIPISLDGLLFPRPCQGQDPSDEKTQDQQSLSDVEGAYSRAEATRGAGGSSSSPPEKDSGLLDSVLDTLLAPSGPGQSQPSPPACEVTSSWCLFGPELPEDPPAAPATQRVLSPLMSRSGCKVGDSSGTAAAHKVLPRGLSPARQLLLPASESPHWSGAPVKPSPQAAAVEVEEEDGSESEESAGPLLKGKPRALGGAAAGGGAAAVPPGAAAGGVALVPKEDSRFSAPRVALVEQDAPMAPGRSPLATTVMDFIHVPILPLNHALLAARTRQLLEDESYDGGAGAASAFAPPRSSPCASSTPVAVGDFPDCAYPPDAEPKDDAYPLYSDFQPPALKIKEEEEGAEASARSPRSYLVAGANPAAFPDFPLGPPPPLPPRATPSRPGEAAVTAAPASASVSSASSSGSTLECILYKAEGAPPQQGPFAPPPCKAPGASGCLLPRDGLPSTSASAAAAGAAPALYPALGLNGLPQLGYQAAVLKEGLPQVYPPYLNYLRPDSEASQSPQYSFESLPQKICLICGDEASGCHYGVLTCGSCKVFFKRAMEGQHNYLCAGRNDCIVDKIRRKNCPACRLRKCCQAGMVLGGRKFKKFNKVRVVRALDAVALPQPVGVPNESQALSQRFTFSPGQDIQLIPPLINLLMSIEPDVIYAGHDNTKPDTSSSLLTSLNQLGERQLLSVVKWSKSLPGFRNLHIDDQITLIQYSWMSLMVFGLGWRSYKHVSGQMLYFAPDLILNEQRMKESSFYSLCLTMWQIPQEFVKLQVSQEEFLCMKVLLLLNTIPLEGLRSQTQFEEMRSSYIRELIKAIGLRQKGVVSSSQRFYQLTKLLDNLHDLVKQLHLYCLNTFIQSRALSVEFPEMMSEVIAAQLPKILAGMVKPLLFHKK

Regarding `CCOC(=O)/C=C\C(=O)OCC`, the Potency result in [1], in experiment [2], in experiment [3], in experiment [4], in experiment [5] and in experiment [6] was “inactive” throughout. For the same compound, the Potency entry in [9] was “inactive”. In addition, the call in experiment [7] and in experiment [8] was inactive.

With `Oc1c(Cl)cc(Cl)c(Cl)c1Cl`, the Potency entry in [1], in [3], in experiment [4], in experiment [5], in experiment [6] and in experiment [9] was “inactive” throughout. In addition, the compound was classed as inactive in [7] and in experiment [8].

Regarding `CCCCCCOC(C)=O`, the Potency result in experiment [1], in experiment [2], in [3], in [5] and in experiment [6] was “inactive” throughout. Also, in [7], the compound was classed as inactive.

For the compound `C=C(C)C(=O)OCCC[Si](OC)(OC)OC`, the Potency entry in experiment [1], in experiment [2], in [3], in experiment [4], in [5] and in [6] was “inactive” in each case. In experiment [9], the Potency entry is “inactive”. Further, the call in experiment [7] and in experiment [8] was inactive.

Regarding `CC#C[C@]1(O)CC[C@H]2[C@@H]3CCC4=CC(=O)CCC4=C3[C@@H](c3ccc(N(C)C)cc3)C[C@@]21C`, the Potency entry in experiment [1], in experiment [2], in experiment [4], in experiment [5], in experiment [6] and in experiment [9] was “inactive” throughout. Besides, in experiment [8], the outcome was inactive.

For the compound `CC(=O)[C@@]1(O)CC[C@H]2[C@@H]3CCC4=CC(=O)CC[C@]4(C)[C@H]3CC[C@@]21C`, the Potency entry in experiment [1], in [3], in [4], in experiment [5], in [6] and in experiment [9] was “inactive” throughout. The Potency in experiment [2] is 3.35 µM (active). Further, the compound was called inactive in experiment [7] and in experiment [8].

On to `ClC1=C(Cl)C(Cl)(Cl)C(Cl)=C1Cl`, for which the Potency result in experiment [1], in [2], in experiment [3], in [4], in experiment [5] and in experiment [6] was “inactive” each time. Moreover, in [9], the Potency entry was “inactive”. For the same compound, the compound was called inactive in [7] and in experiment [8].

As to `COC(=O)c1ccc(C(=O)OC)cc1`, the Potency result in [1], in [5], in [6] and in [9] was “inactive” in each case. Also, in experiment [10], the Potency is 17.5 µM (active) and inactive. Also, the outcome in [7] and in experiment [8] was inactive.

As for `CC1=CC[C@H]2C[C@@H]1C2(C)C`, the Potency result in experiment [1], in experiment [2], in experiment [3], in [4], in [5] and in [6] was “inactive” in each case. The Potency result in experiment [9] was “inactive”. In addition, the compound was called inactive in experiment [7] and in experiment [8].

`CCCCC(CC)COC(=O)CCCCCCCC(=O)OCC(CC)CCCC` (stereo not drawn): the Potency entry in experiment [1], in experiment [2], in experiment [5], in experiment [6] and in [9] was “inactive” throughout. Further, the Potency in experiment [3] was 8.63 µM (active) and inactive. Also, the result in experiment [7] and in experiment [8] was inactive.

Take `Cc1cc(Cc2ccc(N)c(C)c2)ccc1N`: the Potency result in experiment [1], in [2], in experiment [4], in experiment [5], in experiment [6] and in experiment [9] was “inactive” throughout. The compound was classed as inactive in experiment [7] and in experiment [8].

For `c1ccc2[nH]cnc2c1`, the Potency result in experiment [1], in experiment [2], in experiment [3], in [10], in experiment [5] and in [6] was “inactive” throughout. In addition, the Potency result in experiment [9] was “inactive”. The outcome in [7] and in experiment [8] was inactive.

These data come from PubChem BioAssay (Tox21).
